Laboratory results as given in PubChem BioAssay (Tox21).
Unmarked numbers belong to inactive results. Results filed as inconclusive are left out. Entries that show only a call come without a potency. Activity calls are given as the source filed them. Unless noted, calls come from the whole dose curve.

Assays:
[1] = Nuclear factor erythroid 2-related factor 2/antioxidant responsive element (Nrf2/ARE) small molecule agonists: luciferase reporter gene qHTS assay in human keratinocytes (AID 1919969); note: nearly all actives have a fitted effect of over 35% in size; note: potency is the fitted concentration of half-maximal effect
[2] = target: Gonadotropin-releasing hormone receptor (Homo sapiens) (UniProt P30968); test: Human gonadotropin-releasing hormone receptor (GnRHR) small molecule agonists, calcium flux assay in GnRHR-HEK293 cells (AID 1920063); note: nearly all actives have a fitted effect of over 35% in size
How it was run: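 Intracellular calcium rise is the read-out: engineered human GnRHR HEK293 cells, dye-loaded, are exposed to DMSO-dissolved compounds and fluorescence at Ex/Em 480/540 is tracked for 3 min.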

[3] = target: KiSS-1 receptor (Homo sapiens) (UniProt Q969F8); test: Human kisspeptin (KISS1R) small molecule agonists, calcium flux assay in KISS1R-HEK293 cells (AID 1920064; active = well fitted activation curve with a large enough effect in the repeat runs)
How it was run: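 Concentration-response testing used 15 concentrations in triplicate on human KISS1R-expressing HEK293 cells. Calcium-dependent fluorescence (Ex/Em 480/540) was followed kinetically for 3 min after compound transfer.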

[4] = G protein-coupled receptor (GPCR) small molecule agonists, calcium flux assay: HEK293 wild type cell line counter screen (AID 1920065)
How it was run: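 Fluorescence intensity signals activation. After overnight (18 h) culture and a 1 h calcium dye load at 37 C, compounds are added by pin tool and the plate read at 480/540 nm for 3 min in 1 s steps.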

[5] = p53 small molecule agonists, cell-based qHTS assay with human liver microsomes (AID 1963577);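 note: p53 response element beta-lactamase reporter cells with liver microsomes plus NADPH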
How it was run: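 16 h, 37 C exposure of p53RE-bla cells to compounds with human liver microsomes and NADPH (0.5 mg/mL final each); detection via LiveBLAzer mixture, 2 h dark at room temperature.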

[6] = p53 small molecule agonists, cell-based qHTS assay with rat liver microsomes (AID 1963578)
How it was run: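 With rat liver microsomes and NADPH present (0.5 mg/mL final each), p53RE-bla cells are treated with compound for 16 h at 37 C. LiveBLAzer detection mixture is then applied for 2 h at room temperature in the dark.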

[7] = p53 small molecule agonists, cell-based qHTS assay with human liver microsomes: qHTS cell viability counter screen (AID 1963579); note: nearly all actives have a fitted effect of over 45% in size; note: potency is the fitted concentration of half-maximal effect
How it was run: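 In this multiplexed counter screen, the reporter plates were subsequently treated with CellTiter-Glo so that cell viability, reflected by luminescence, could be recorded for p53RE-bla cells dosed 16 h with compounds under microsomal activation (HLM and NADPH).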

[8] = p53 small molecule agonists, cell-based qHTS assay with rat liver microsomes: qHTS cell viability counter screen (AID 1963580); note: nearly all actives have a fitted effect of over 45% in size; note: potency is the fitted concentration of half-maximal effect
How it was run: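 Cytotoxicity counter screen: intracellular ATP read by CellTiter-Glo luminescence in the p53 reporter wells. HCT-116 p53RE-bla cells were treated for 16 h at 37 C alongside rat liver microsomes and NADPH, each 0.5 mg/mL final.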

[9] = p53 small molecule agonists, cell-based qHTS assay (AID 1963582; active = well fitted activation curve with a large enough effect in the signal ratio in the repeat runs, not every such curve was filed as active; the % refers to the signal ratio)
How it was run: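 After plating, p53RE-bla cells sat 5 h in the incubator; compounds or DMSO vehicle were pinned in; a 16 h incubation at 37 C followed; FRET substrate was added and, 2 h later at RT, fluorescence was measured.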

[10] = target: 5-hydroxytryptamine receptor 2A (Homo sapiens) (UniProt P28223); test: 5-hydroxytryptamine receptor 2A (HTR2A) small molecule agonists, cell-based qHTS assay (AID 1963587); note: nearly all actives have a fitted effect of over 30% in size
How it was run: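 Kinetic calcium-flux fluorescence (2 min, 1 sec intervals) after compound addition in agonist mode. HTR2A-CHO cells were cultured 18 h, then dye-loaded 1 h at 37 C.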

[11] = target: Muscarinic acetylcholine receptor M1 (Homo sapiens) (UniProt P11229); test: Cholinergic receptor muscarinic 1 (CHRM1) small molecule antagonists, cell-based qHTS assay (AID 1963588); note: nearly all actives have a fitted effect of over 40% in size; note: potency is the fitted concentration of half-maximal effect
How it was run: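 Compounds were tested at 15 concentrations in three independent runs. Dye-loaded CHRM1-CHO cells were exposed 5 min at room temperature before stimulation by acetylcholine added at 50nM. Intracellular calcium was read kinetically on FDSS for 3 min.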

[12] = cAMP Responsive Elements (CRE) small molecule agonists, cell-based qHTS assay (AID 1963590)
How it was run: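 Compound exposure lasted 3 h at 37 C/5% CO2 in CRE-bla HEK 293T cells grown in assay medium with 10% dialyzed FBS and 25 mM HEPES. Reporter signal came from LiveBLAzer B/G FRET substrate, 2 h, room temperature.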

[13] = cAMP Responsive Elements (CRE) small molecule antagonists, cell-based qHTS assay (AID 1963591; active = well fitted inhibition curve with a large enough effect in the signal ratio in the repeat runs, not every such curve was filed as active; the % refers to the signal ratio)
How it was run: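 Stimulation used NKH477 at a final 0.25 uM for 3 h in compound-treated CRE-bla HEK293T cells, seeded 18 h beforehand. Reporter activity was measured with LiveBLAzer B/G FRET substrate after 2 h at room temperature.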

[14] = target: Beta-2 adrenergic receptor (Homo sapiens) (UniProt P07550); test: Adrenergic beta2 receptor (ADRB2) small molecule agonists, cell-based qHTS assay (AID 1963593);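 note: CHO cells stably overexpressing human ADRB2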
How it was run: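 CHO cells stably over-expressing ADRB2 were plated overnight at 37C, then dosed with compounds plus a stimulation mix containing 100uM IBMX and 25uM Ro-20-1724 for 0.5hr at room temperature. cAMP was measured by HTRF competition, 1hr.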

[15] = target: D(2) dopamine receptor (Homo sapiens) (UniProt P14416); test: Dopamine D2 receptor (DRD2) small molecule antagonists, cell-based qHTS assay (AID 1963595; active = well fitted inhibition curve with a large enough effect in the signal ratio in the repeat runs, with a control signal flat; the % refers to the signal ratio; note: potency is the fitted concentration of half-maximal effect)
How it was run: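 Readout: HTRF cAMP, cAMP-d2 competing with cellular cAMP for anti-cAMP cryptate, read after 1 h. Cells: DRD2-HEK293. Conditions: 0.1 mM Ro20-1724, 12 nM quinpirole, 200 nM NKH477, 30 min RT.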

[16] = p53 small molecule agonists, cell-based qHTS assay: qHTS cell viability counter screen (AID 1963581); note: nearly all actives have a fitted effect of over 45% in size; note: potency is the fitted concentration of half-maximal effect
How it was run: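 Luminescence from CellTiter-Glo, reflecting ATP content, serves as the cytotoxicity measure; it is taken after the 2 h reporter substrate step in HCT-116 p53RE-bla cells dosed for 16 h at 37 C.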

[17] = target: 5-hydroxytryptamine receptor 2A (Homo sapiens) (UniProt P28223); test: 5-hydroxytryptamine receptor 2A (HTR2A) small molecule antagonists, cell-based qHTS assay (AID 1963586); note: nearly all actives have a fitted effect of over 45% in size; note: potency is the fitted concentration of half-maximal effect
How it was run: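 CHO cells stably expressing human HTR2A were plated for 18 h at 37 C, then loaded with calcium dye for 1 h. Compounds were preincubated 5 min at room temperature before DOI (4 nM solution) was added. Kinetic fluorescence was read for 3 min.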

[18] = target: Muscarinic acetylcholine receptor M1 (Homo sapiens) (UniProt P11229); test: Cholinergic receptor muscarinic 1 (CHRM1) small molecule agonists, cell-based qHTS assay (AID 1963589); note: nearly all actives have a fitted effect of over 35% in size
How it was run: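 Fluorescent calcium dye reports M1 activation in stably transfected CHO cells. Compounds, 15 concentrations, added after 1 h dye loading at 37 C; kinetic reading at 1 sec intervals.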

[19] = target: Beta-2 adrenergic receptor (Homo sapiens) (UniProt P07550); test: Adrenergic beta2 receptor (ADRB2) small molecule antagonists, cell-based qHTS assay (AID 1963592); note: nearly all actives have a fitted effect of over 50% in size; note: potency is the fitted concentration of half-maximal effect; for activity change, negative = inhibition: series mostly up to about 92 µM
How it was run: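 Assay format: CHO-ADRB2 cells, 18-20hr seeding at 37C/5% CO2, then compound plus 1nM isoproterenol agonist mix for 0.5hr RT. Homogeneous time-resolved fluorescence cAMP detection after 1hr, expressed as 665/615 nm ratio.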

[20] = target: D(2) dopamine receptor (Homo sapiens) (UniProt P14416); test: Dopamine D2 receptor (DRD2) small molecule agonists, cell-based qHTS assay (AID 1963594); note: nearly all actives have a fitted effect of over 35% in size
How it was run: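 cAMP accumulation in DRD2-HEK293 cells measured by HTRF after 1 h detection; compounds added 10 min before NKH477 (200nM […]) forskolin-analogue stimulation, 30 min at room temperature, with Ro20-1724 present at 0.1 mM final.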

Chain of KiSS-1 receptor (Homo sapiens) (Q969F8 whole entry, looked up): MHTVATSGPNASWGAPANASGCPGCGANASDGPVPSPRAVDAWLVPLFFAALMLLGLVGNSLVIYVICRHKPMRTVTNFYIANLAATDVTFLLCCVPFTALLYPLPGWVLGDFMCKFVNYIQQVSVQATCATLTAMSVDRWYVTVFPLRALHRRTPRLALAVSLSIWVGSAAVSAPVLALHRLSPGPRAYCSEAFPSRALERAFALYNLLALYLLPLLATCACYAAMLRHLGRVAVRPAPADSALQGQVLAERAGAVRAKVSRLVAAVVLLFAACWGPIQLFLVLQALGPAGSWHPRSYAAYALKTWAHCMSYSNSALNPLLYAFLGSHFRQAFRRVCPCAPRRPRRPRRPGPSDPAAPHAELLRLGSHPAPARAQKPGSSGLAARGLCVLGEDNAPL
Chain of D(2) dopamine receptor (Homo sapiens) (P14416 whole entry, looked up): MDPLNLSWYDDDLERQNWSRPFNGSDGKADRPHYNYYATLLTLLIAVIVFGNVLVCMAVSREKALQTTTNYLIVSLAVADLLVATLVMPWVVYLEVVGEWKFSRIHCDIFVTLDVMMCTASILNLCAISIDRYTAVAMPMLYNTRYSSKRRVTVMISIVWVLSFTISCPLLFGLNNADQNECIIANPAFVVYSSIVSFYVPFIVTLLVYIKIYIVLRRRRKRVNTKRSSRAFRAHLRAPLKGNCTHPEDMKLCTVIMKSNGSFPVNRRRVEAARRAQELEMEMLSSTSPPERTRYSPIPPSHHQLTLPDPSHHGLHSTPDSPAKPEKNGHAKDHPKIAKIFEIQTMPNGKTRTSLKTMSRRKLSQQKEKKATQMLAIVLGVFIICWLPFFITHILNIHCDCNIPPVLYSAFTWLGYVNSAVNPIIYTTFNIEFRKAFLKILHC
Chain of 5-hydroxytryptamine receptor 2A (Homo sapiens) (P28223 whole entry, looked up): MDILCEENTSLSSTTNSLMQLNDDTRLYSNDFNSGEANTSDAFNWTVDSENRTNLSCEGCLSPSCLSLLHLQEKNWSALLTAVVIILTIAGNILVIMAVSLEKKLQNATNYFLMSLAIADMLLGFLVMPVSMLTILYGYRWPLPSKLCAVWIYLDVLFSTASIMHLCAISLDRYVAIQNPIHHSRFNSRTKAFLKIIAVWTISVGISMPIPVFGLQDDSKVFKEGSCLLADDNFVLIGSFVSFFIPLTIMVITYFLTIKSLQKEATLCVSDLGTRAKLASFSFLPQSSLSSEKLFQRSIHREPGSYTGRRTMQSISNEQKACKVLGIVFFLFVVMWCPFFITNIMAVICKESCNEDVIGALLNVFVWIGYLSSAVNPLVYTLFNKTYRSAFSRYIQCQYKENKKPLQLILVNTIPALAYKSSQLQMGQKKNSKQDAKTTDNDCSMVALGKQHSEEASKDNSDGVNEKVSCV
Chain of Gonadotropin-releasing hormone receptor (Homo sapiens) (P30968 whole entry, looked up): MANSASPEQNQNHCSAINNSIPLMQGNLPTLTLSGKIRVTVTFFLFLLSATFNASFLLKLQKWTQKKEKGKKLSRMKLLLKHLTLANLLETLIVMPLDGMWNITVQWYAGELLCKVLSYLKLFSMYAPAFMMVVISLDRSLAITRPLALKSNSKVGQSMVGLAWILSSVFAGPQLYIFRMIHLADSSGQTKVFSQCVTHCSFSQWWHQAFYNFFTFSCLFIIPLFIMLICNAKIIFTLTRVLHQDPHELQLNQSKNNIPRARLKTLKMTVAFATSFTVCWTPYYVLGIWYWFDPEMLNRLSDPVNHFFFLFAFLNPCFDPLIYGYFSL
Chain of Muscarinic acetylcholine receptor M1 (Homo sapiens) (P11229 whole entry, looked up): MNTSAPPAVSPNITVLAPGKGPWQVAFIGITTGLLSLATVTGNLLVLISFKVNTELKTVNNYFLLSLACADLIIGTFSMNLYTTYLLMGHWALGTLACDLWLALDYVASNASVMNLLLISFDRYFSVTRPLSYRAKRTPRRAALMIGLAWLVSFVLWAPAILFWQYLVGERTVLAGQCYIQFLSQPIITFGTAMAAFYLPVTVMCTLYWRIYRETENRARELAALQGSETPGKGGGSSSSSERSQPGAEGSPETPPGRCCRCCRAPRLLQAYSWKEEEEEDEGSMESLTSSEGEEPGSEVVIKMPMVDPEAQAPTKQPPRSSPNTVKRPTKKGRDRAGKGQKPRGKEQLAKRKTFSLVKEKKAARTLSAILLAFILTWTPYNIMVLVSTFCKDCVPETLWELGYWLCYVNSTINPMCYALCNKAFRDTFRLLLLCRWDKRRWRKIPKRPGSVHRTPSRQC
Chain of Beta-2 adrenergic receptor (Homo sapiens) (P07550 whole entry, looked up): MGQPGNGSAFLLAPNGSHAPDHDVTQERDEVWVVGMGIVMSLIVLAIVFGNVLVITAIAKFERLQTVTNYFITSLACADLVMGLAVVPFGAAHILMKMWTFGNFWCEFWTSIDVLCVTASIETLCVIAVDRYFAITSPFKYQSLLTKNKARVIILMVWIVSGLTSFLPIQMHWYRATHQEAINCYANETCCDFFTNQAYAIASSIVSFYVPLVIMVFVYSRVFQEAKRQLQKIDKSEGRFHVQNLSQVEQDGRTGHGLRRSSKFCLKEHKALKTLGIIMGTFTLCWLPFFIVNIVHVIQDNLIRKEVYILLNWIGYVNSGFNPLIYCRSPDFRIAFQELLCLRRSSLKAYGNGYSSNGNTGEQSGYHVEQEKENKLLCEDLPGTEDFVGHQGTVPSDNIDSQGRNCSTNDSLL

N[C@@H](C(=O)N[C@@H]1C(=O)N2C(C(=O)O)=C(Cl)CS[C@H]12)c1ccccc1
activity, positive = activation [1]: -7.33% [at 8.39 µM] | activity change [2]: -0.646% [at 5.22 µM, stronger effect = higher value] | activation [3]: -2.2% [at 6.97 µM] | activation [4]: -0.0598% [at 5.23 µM] | activation [5]: 0.17% [at 5.99 µM] | activation [6]: -0.141% [at 5.99 µM] | activity change, negative = cytotoxicity [7]: 3.89% [at 5.99 µM] | activity change, negative = cytotoxicity [8]: 0.042% [at 5.99 µM] | activation [9]: 0.331% [at 5.99 µM] | activation [10]: -1.95% [at 7.02 µM] | activity, negative = inhibition [11]: 6.01% [at 5.58 µM] | activation [12]: -0.664% [at 8.39 µM] | activity change, negative = inhibition [13]: -10.2% [at 8.39 µM] | activation [14]: -30.9% [at 8.39 µM] | activity change, negative = inhibition [15]: 6.7% [at 8.38 µM]

O=C1CCCCCN1SSN1CCCCCC1=O
Potency [1]: 24.3 µM (active) | Potency [2]: inactive | Potency [3]: inactive | Potency [4]: inactive | Potency [5]: inactive | Potency [6]: inactive | Potency [7]: inactive | Potency [8]: inactive | Potency [16]: inactive | Potency [17]: inactive | Potency [18]: inactive | Potency [13]: inactive | Potency [19]: inactive | Potency [20]: inactive | Potency [15]: inactive

CC1CCCCN1CCCOC(=O)c1ccc(OC2CCCCC2)cc1 (stereo unspecified)
Potency [1]: inactive | Potency [2]: inactive | Potency [3]: inactive | Potency [4]: inactive | Potency [5]: inactive | Potency [6]: inactive | Potency [7]: inactive | Potency [8]: inactive | Potency [16]: inactive | Potency [11]: 0.365 µM (active) | Potency [18]: inactive | Potency [12]: inactive | Potency [13]: inactive | Potency [19]: inactive | Potency [20]: inactive | Potency [15]: inactive

CN1CCCC(CC2c3ccccc3Sc3ccccc32)C1 (stereo unspecified)
Potency [1]: inactive | Potency [2]: inactive | Potency [3]: inactive | Potency [4]: inactive | Potency [5]: inactive | Potency [6]: inactive | Potency [7]: inactive | Potency [8]: inactive | Potency [10]: inactive | Potency [11]: 0.0015 µM (active) | Potency [18]: inactive

NCCCOCCOCCOCCCN
Potency [1]: inactive | Potency [2]: inactive | Potency [3]: inactive | Potency [4]: inactive | Potency [5]: inactive | Potency [6]: inactive | Potency [7]: inactive | Potency [8]: inactive | Potency [16]: inactive | Potency [17]: inactive | Potency [10]: inactive | Potency [11]: inactive | Potency [18]: inactive | Potency [19]: inactive | Potency [15]: inactive

CCCCCCCCCCCCCCCCCC[N+](C)(C)Cc1ccccc1
Potency [1]: inactive | Potency [2]: inactive | Potency [3]: inactive | Potency [4]: inactive | Potency [5]: inactive | Potency [6]: inactive | Potency [7]: 46.2 µM (active) | Potency [8]: 46.2 µM (active) | Potency [16]: 20.6 µM (active) | Potency [17]: inactive | Potency [11]: 0.19 µM (active) | Potency [18]: inactive | Potency [19]: 61.7 µM (active) | Potency [20]: inactive

Cc1c(C(=O)NN2CCCCC2)nn(-c2ccc(Cl)cc2Cl)c1-c1ccc(Cl)cc1
Potency [1]: inactive | Potency [2]: inactive | Potency [3]: inactive | Potency [4]: inactive | Potency [5]: inactive | Potency [6]: inactive | Potency [7]: inactive | Potency [8]: inactive | Potency [16]: inactive | Potency [17]: inactive | Potency [11]: inactive | Potency [18]: inactive | Potency [12]: inactive | Potency [13]: inactive | Potency [19]: inactive | Potency [20]: inactive | Potency [15]: inactive

NC(=O)C1(N2CCCCC2)CCN(CCCN2c3ccccc3CCc3ccc(Cl)cc32)CC1
Potency [1]: inactive | Potency [2]: inactive | Potency [3]: inactive | Potency [4]: inactive | Potency [5]: inactive | Potency [6]: inactive | Potency [7]: inactive | Potency [8]: inactive | Potency [17]: 0.103 µM (active) | Potency [11]: inactive | Potency [18]: inactive | Potency [20]: inactive | Potency [15]: 0.376 µM (active)
